Laboratory results as given in the supplement of paper PMC11417369.
± gives the standard deviation of the averaged measurements. Whole data set: some 25,000 sequences, median “ln(normalized median fluorescence intensity)” near 7.9, cut for the highest 2% near 11. This is one part of a sample in which the highest values are shown more often than they occur.

What follows are sequences tested on PfAP2-I AP2 domain 3 (GST-tagged) (assay: gcPBM binding intensity (ln(normalized median fluorescence intensity)); higher = stronger DNA binding).
In short: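 Binding intensity is defined as the maximum Masliner-normalised natural-log median intensity across replicate spots for either probe orientation. It was measured on an Agilent 4 × 180k array of primer-extended double-stranded 36-bp intergenic genomic probes and negative controls, to which GST-tagged P. falciparum DNA-binding domains made in E. coli were applied for 1 h in 1× PBS with 1% milk, 0.2 mg/ml BSA, 0.5% salmon testes DNA and 0.03% Triton X-100. Detection was by Alexa488 anti-GST antibody and scanning at 488 nm.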

| Sequence | gcPBM binding intensity (ln) |
| --- | --- |
| AAAGAAAATAACAAAATTTTGAAAACATCACATTCG [CACACA_negctrl_site89] | 7.63 ± 0.69 |
| ATTTATATATATGTATGTACGTATGTGTGTATATGT [XGTACX_site7587] | 8.55 ± 0.27 |
| AAAGGGATGTTCATTCTTTTTTTTTTTTTTGTATAT [CACACA_negctrl_site511] | 7.16 ± 0.6 |
| TATTAAAGCACCCATGCACACACACTAAGGAAAAGA [CACACA_site7961] | 11.6 ± 0.71 |
| ACATTAAGACACATTGCACACGTGCACCCATAGAAA [CACACA_site8029] | 10.965 ± 0.007 |
| GGTCTTCTTAATATACTGCACTGTATACGTATATAA | 11 ± 0.61 |
| ATATAGATCTACACTGCACACATTTTTAACACTGCT [CACACA_site1882] | 9.04 ± 0.5 |
| TTGCATATTTCTAATTGTACATTATTTTATTTTATA [XGTACX_site8451] | 7.75 ± 0.54 |
| CAAAATATTTTTATAACACACATATATATAATGTGC [CACACA_site4767] | 7.8 ± 0.52 |
| GTTAATATTTTTGGGGGTACTTAAAAAAAAAAAAAA [XGTACX_site1477] | 9.29 ± 0.26 |
| ACATAAATATAAACGTGTACATATATAAATATATAT [XGTACX_site7293] | 8.06 ± 0.26 |
| GTTATAATTGAACTAGTGCATAAATATATTTTAATT [GTGCAC_site9851] | 11.1 ± 0.45 |
| TTATTTTATTTTTGTGCACACTGATAAATTGAAAAG [CACACA_site2949] | 10.8 ± 0.22 |
| ATTTTTGTTATTACATGTACCCATAATTATTATTAA [XGTACX_site3558] | 8.58 ± 0.75 |
| GAAATAATTCGATGTGCATGTAACGTTTCCCCAAAG [TGCATGCA_site122] | 8.58 ± 0.54 |
| TACAAATTTATATAAAGTACAAAAAATAATAAAAAT [XGTACX_site7355] | 8.1 ± 0.52 |
| TTATTTTTTTTTAGAGCACACATTTTTAATAAGGTA [CACACA_site2133] | 9.54 ± 0.2 |
| TTCAATAGGTATAATTGTACTTAATAATATATTGTT [XGTACX_site8363] | 7.53 ± 0.42 |
| AAAACACAATTTATTACACACATATATTATAGATTA [CACACA_site6780] | 7.61 ± 0.68 |
| CATCATCTTTTAAAGGTGCATAATAATATTGTTAAT | 11.4 ± 0.69 |

| Sequence | gcPBM binding intensity (ln) |
| --- | --- |
| TTTTTTTTTTTTTCAAGTACATATATATATATATAA [XGTACX_site2098] | 7.99 ± 0.45 |
| ATAAGAATATATAGAGTGCGTTGAAGAATTATAATA | 9.89 ± 0.27 |
| ATAACAAAAAAAAAGGTGCTACAAAATGAATAAAAA [GTGCAC_site9659] | 9.12 ± 0.3 |
| AATATTTTAATGCACACACACAAAAAAAAAAAAAAA [CACACA_site7374] | 11.5 ± 0.73 |
| ATATATAATTCCCAAGTGCATTTATTTTAATTATTA | 10.2 ± 0.12 |
| ATAATAAAAAAAAATGCACACATATATATATATATA [CACACA_site8766] | 9.59 ± 0.47 |
| GCTTATATTAATAAGGTGCTTTTTATTTCGTGTGTA [GTGCAC_site9649] | 9.06 ± 0.15 |
| TTAATGCACTTTATTACACACACTAGTTCATTACCT [CACACA_site2294] | 11.5 ± 0.95 |
| TCGTGCATAAATCATACACACACACCGATATATATA [CACACA_site8767] | 11.3 ± 0.67 |
| TAGAATGTATGTAGTGCACACCTCTATAATATATTA [CACACA_site1873] | 11.3 ± 0.6 |
| TATAAATTTATAAATAGTACATATATTTATATATAT [XGTACX_site6433] | 8.12 ± 0.64 |
| GTTTATCACAGCCACGCACACATAATATCTGTATAT [CACACA_site5929] | 8.18 ± 0.59 |
| AGAAGAAATATGTAAAAAATTTTATATTCACACACA [GTGCAC_negctrl_site441] | 8.15 ± 0.33 |
| CACATTAATTTTTGGGTGCACTTGGGAAATTTTGGT | 10.9 ± 0.51 |
| AGGTGCAAAAATAAAACATGCAAAAATAAAAATGAA [TGCATGCA_site502] | 10.9 ± 0.65 |
| AGTTGCATACATTGAAGTACAGAACATTTATATATA [XGTACX_site240] | 7.86 ± 0.44 |
| TTACGCGCTTATTACACACACATACAAATAAGGATT [CACACA_site3486] | 8.06 ± 0.47 |
| TATATAATAAGAAAATATGTGCGTAGTTCAGCAAAA [XGTACX_negctrl_site304] | 8.26 ± 0.74 |
| TTACATACATACAAGTGTACGCATATATTAATATTA [XGTACX_site4006] | 8 ± 0.26 |
| AAATAAAGAATATAAATACACACTTAAATATATATT [CACACA_site4007] | 7.58 ± 0.61 |

| Sequence | gcPBM binding intensity (ln) |
| --- | --- |
| TAATGCAACATTTATGTGCACATAAATATTTTTTAA | 9.815 ± 0.064 |
| TTTCTTTTTAAATAGGTGCATATTTTTATAAATATA | 9.95 ± 0.42 |
| TATTTTTATTTATAACGTACGAAAAATGTATATAAT [XGTACX_site703] | 7.96 ± 0.35 |
| CCTATCCAGACATATACACACATATCTATTTATATA [CACACA_site5001] | 8.01 ± 0.57 |
| GAACAACAACAAAAAAAAAAAAAAAAAAAAAAAAAA [CACACA_negctrl_site199] | 8.12 ± 0.83 |
| TGCAAAAAATTCCACACACACACACGCATATAAATA [CACACA_site6696] | 7.95 ± 0.38 |
| TATACTGTCAATTCTACACACCATAGGGGGAGCATA [CACACA_site1875] | 9.22 |
| ATATATATATATATGGTGCATGAAAATTTACTTTGA | 10.11 ± 0.085 |
| TGTCATGATACATACACACACATACACATACACATA [CACACA_site2135] | 8.05 ± 0.42 |
| TTTATTTTATTCACTATCATAAGCAAAACTTAAACA [GTGCAC_negctrl_site287] | 7.6 ± 0.4 |
| AGATAAAATATATATGCACACACATATATATTTCAT [CACACA_site9183] | 9.255 ± 0.007 |
| TTTGTTCTTTTTGAAGTGCACTGAAATATAACAAAA | 11.3 ± 0.16 |
| ATTTTTTTTTTTTTTTTGGGGGGGTATACTTTTAAA [CACACA_negctrl_site1020] | 11.6 ± 0.4 |
| TTATTTTCTTTCTATGCACACGCACGTATTTGCCCA [CACACA_site9104] | 9.39 ± 0.16 |
| GACATATTCCCCCCCACACACACACCCACATACATA [CACACA_site2302] | 10.8 ± 0.26 |
| TTTAGATATATGGTAGTGCATAATAAAAATATAGCC [GTGCAC_site9449] | 11.1 ± 0.67 |
| TTTTTTTTGATATATACACACAATAAATAAATATAA [CACACA_site7400] | 7.78 ± 0.39 |
| TTCCTTTGTTGTCGTTGTACTTATATGGTTATAATT [XGTACX_site3082] | 8.29 ± 0.64 |
| AAGAACATATTATATACATGCATAATTCGATAGATT [TGCATGCA_site882] | 7.9 ± 0.69 |
